Measured values published in PubChem BioAssay (EPA / NIEHS).
Active and inactive are the calls of the source. The calls were made as follows: active = hit-call score of the fitted dose curve at least 0.9, where 1 is the maximum; inactive = score below 0.9.

Key:
[1] = ATG_GLI_CIS: Attagene CIS-FACTORIAL HepG2 Assay for human Zinc Finger Protein GLI1 (AID 2282945); conditions: HepG2, Attagene cis-factorial reporter mRNA, GLI element; actives raise or lower the signal
Method in brief: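 Bidirectional curve fits relative to DMSO, using reporter mRNA levels from RT-PCR plus capillary electrophoresis. Cells were HepG2 transiently carrying cis-regulated reporter constructs, harvested 24 h after dosing.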

[2] = target: Bile acid receptor (Homo sapiens) (UniProt Q96RI1); test: ATG_IR1_CIS: Attagene CIS-FACTORIAL HepG2 Assay for human Nuclear Receptor Subfamily 1 Group H Member 4 (NR1H4), IR1 submotif (AID 2282946); conditions: IR1 reporter transcription, actives raise or lower the signal
Method in brief: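 HepG2 cells transiently transfected with multiplexed cis-element reporter units read endogenous transcription factor activity. After 24 h compound exposure, reporter mRNA was quantified by RT-PCR, fluorescent labelling, HpaI digestion and capillary electrophoresis; bidirectional fitting versus DMSO baseline.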

[3] = ATG_GRE_CIS: Attagene CIS-FACTORIAL HepG2 Assay for human Glucocorticoid Response Elements (GRE) (AID 2282947); conditions: HepG2 GRE cis-reporter, Attagene multiplex mRNA; actives raise or lower the signal
Method in brief: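 Reporter transcripts read by RT-PCR with capillary electrophoresis fluorescence after a 24 h chemical exposure of HepG2 cells transiently transfected with multiple cis-element reporter units. Gain or loss fitted against DMSO.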

[4] = ATG_M_32_CIS: Attagene CIS-FACTORIAL HepG2 Assay for M32 Transcription Factor (Internal Marker) (AID 2282949); conditions: HepG2 Attagene cis-factorial M32 reporter, mRNA; actives raise or lower the signal;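 also: background control marker of the multiplexed CIS panel rather than a real target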
Method in brief: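 HepG2 transfectants (cis-regulated reporter transcription units) dosed 24 h. Reporter mRNA by RT-PCR plus CE, analysed as gain or loss relative to DMSO.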

[5] = ATG_M_06_CIS: Attagene CIS-FACTORIAL HepG2 Assay for M06 Transcription Factor (Internal Marker) (AID 2282950); conditions: HepG2 Attagene CIS-FACTORIAL M06 internal marker reporter; actives raise or lower the signal
Method in brief: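 Cells (HepG2, transiently carrying cis-driven reporter units) receive chemical for 24 h before RNA isolation. Reporter cDNA is PCR-amplified, FAM-labelled by primer extension, HpaI-digested and sized on a capillary analyser.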

[6] = target: Hypoxia-inducible factor 1-alpha (Homo sapiens) (UniProt Q16665); test: ATG_HIF1a_CIS: Attagene CIS-FACTORIAL HepG2 Assay for human Hypoxia Inducible Factor 1 (HIF1A) (AID 2282951); conditions: HepG2 Attagene cis-factorial HIF1a reporter transcription; actives raise or lower the signal
Method in brief: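 In this multiplexed cell assay, HepG2 cells bearing transfected cis reporters are dosed for 24 h and reporter mRNA is read by RT-PCR plus capillary electrophoresis; signal increases and decreases are both scored against DMSO.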

[7] = target: Hepatocyte nuclear factor 6 (Homo sapiens) (UniProt Q9UBC0); test: ATG_HNF6_CIS: Attagene CIS-FACTORIAL HepG2 Assay for human Hepatocyte Nuclear Factor 6 (HNF6) (AID 2282952); conditions: HepG2 Attagene cis-factorial HNF6 reporter transcription; actives raise or lower the signal
Method in brief: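 Endogenous factor activity read in transiently transfected HepG2 via promoter-regulated reporter transcripts. RNA harvested 24 h post-dosing, reverse-transcribed, PCR-amplified, FAM-labelled, HpaI-digested and resolved by capillary electrophoresis; fitted in both directions against DMSO.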

[8] = ATG_MRE_CIS: Attagene CIS-FACTORIAL HepG2 Assay for human Metal Responsive Element (MRE) (AID 2282954); conditions: HepG2 MRE cis-reporter transcription, Attagene multiplex; actives raise or lower the signal
Method in brief: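 Endogenous MRE-dependent transcription read as reporter mRNA in transiently transfected human HepG2 cells at 24 h. RNA reverse-transcribed, PCR-amplified, labelled and resolved by capillary electrophoresis; gain or loss relative to DMSO.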

[9] = ATG_PBREM_CIS: Attagene CIS-FACTORIAL HepG2 Assay for human Phenobarbital-responsive Enhancer Module (PBREM) (AID 2282955); conditions: HepG2 PBREM cis-reporter, Attagene multiplexed transcription; actives raise or lower the signal
Method in brief: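 After a 24 h incubation with test chemical, transfected HepG2 cells yield total RNA; reporter-specific RT-PCR products are fluorescently labelled, HpaI-digested and resolved by capillary electrophoresis against ROX size standards.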

[10] = target: Paired box protein Pax-6 (Homo sapiens) (UniProt P26367); test: ATG_Pax6_CIS: Attagene CIS-FACTORIAL HepG2 Assay for human Paired Box 6 (PAX6) (AID 2282956); conditions: HepG2 CIS-FACTORIAL PAX6 reporter transcription, RNA readout; actives raise or lower the signal
Method in brief: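 Fluorescent RT-PCR products separated by capillary electrophoresis report PAX6-linked promoter mRNA in HepG2 cells 24 h post-dose. Curves fitted bidirectionally, DMSO as negative control.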

[11] = ATG_PXRE_CIS: Attagene CIS-FACTORIAL HepG2 Assay for human Pregnane X Receptor Element (PXRE) (AID 2282957); conditions: HepG2 Attagene CIS-FACTORIAL PXRE reporter, mRNA; actives raise or lower the signal
Method in brief: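 Reporter transcripts under endogenous PXR-responsive cis-regulation quantified from total RNA of transfected HepG2 cells 24 h post-dosing, via RT-PCR with fluorescent primer extension and capillary electrophoresis. Gain or loss of signal fitted against DMSO baseline.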

[12] = ATG_PPRE_CIS: Attagene CIS-FACTORIAL HepG2 Assay for human Peroxisome Proliferator-activated Response Element (PPRE) (AID 2282958); conditions: HepG2 PPRE cis-element reporter, Attagene transcription factor profiling; actives raise or lower the signal
Method in brief: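 Multiplexed reporter transcription units under cis-regulatory promoters were transfected into HepG2 cells to capture endogenous factor activity. A 24 h incubation preceded RNA isolation and fluorescent RT-PCR fragment analysis.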

[13] = ATG_RORE_CIS: Attagene CIS-FACTORIAL HepG2 Assay for human RAR-related Orphan Receptor Element (RORE) (AID 2282959); conditions: HepG2 Attagene cis-factorial RORE reporter, mRNA; actives raise or lower the signal
Method in brief: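 Fluorescence intensity of reporter-specific cDNA fragments, separated by capillary electrophoresis, gives the signal. Source: HepG2 liver cells transiently transfected with cis-element reporters and exposed 24 h; DMSO-normalized bidirectional fit.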

[14] = ATG_Sox_CIS: Attagene CIS-FACTORIAL HepG2 Assay for human SRY-box transcription factor (SOX) (AID 2282960); conditions: HepG2 Attagene cis-factorial SOX reporter, mRNA; actives raise or lower the signal
Method in brief: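 After 24 h of chemical treatment, transfected HepG2 reporter cells are lysed for total RNA. Transcript levels come from RT-PCR with labelled primer extension and capillary electrophoresis, analysed bidirectionally versus DMSO.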

[15] = ATG_SREBP_CIS: Attagene CIS-FACTORIAL HepG2 Assay for human Sterol Regulatory Element Binding (SREBP) (AID 2282962); conditions: HepG2 Attagene cis-factorial SREBP reporter, mRNA; actives raise or lower the signal
Method in brief: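 Endogenous factor activity is measured in HepG2 through multiplexed reporter units under cis-element control. Following a 24 h incubation, reporter transcripts are reverse-transcribed, PCR-amplified and sized by capillary electrophoresis; activity is fitted in both directions relative to DMSO.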

[16] = target: Signal transducer and activator of transcription 3 (Homo sapiens) (UniProt P40763); test: ATG_STAT3_CIS: Attagene CIS-FACTORIAL HepG2 Assay for human Signal Transducer and Activator of Transcription 3 (STAT3) (AID 2282963); conditions: HepG2, Attagene cis-factorial STAT3 reporter transcription; actives raise or lower the signal
Method in brief: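 Readout is reporter transcript quantified by RT-PCR and capillary electrophoresis, with 6-FAM primer extension and HpaI digestion. Total RNA is taken 24 h after dosing transiently transfected HepG2 carrying cis-regulated reporter units. Bidirectional fit against DMSO.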

[17] = ATG_TA_CIS: Attagene CIS-FACTORIAL HepG2 Assay for human TA Basal Promoter (AID 2282964); conditions: HepG2 Attagene CIS-factorial TA basal promoter reporter; actives raise or lower the signal
Method in brief: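 Background internal-marker endpoint from a 52-component HepG2 cis-reporter panel. Cells treated 24 h; reporter transcripts quantified via RT-PCR and CE fluorescence against DMSO baseline.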

[18] = target: Heat shock factor protein 1 (Homo sapiens) (UniProt Q00613); test: ATG_HSE_CIS: Attagene CIS-FACTORIAL HepG2 Assay for human Heat Shock Transcription Factor 1 (HSE) (AID 2282953); conditions: HepG2 HSE cis-reporter, Attagene RNA transcription; actives raise or lower the signal
Method in brief: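 Liver-derived HepG2 cells carry transiently introduced multiple reporter units governed by cis promoters. Reporter RNA measured 24 h post-dose through reverse transcription, PCR amplification, fluorescent labelling and capillary electrophoresis, normalised to DMSO.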

[19] = target: Transcription factor Sp1 (Homo sapiens) (UniProt P08047); test: ATG_Sp1_CIS: Attagene CIS-FACTORIAL HepG2 Assay for human Specificity Protein 1 (Sp1) (AID 2282961); conditions: HepG2 Sp1 cis-reporter transcription, actives raise or lower the signal
Method in brief: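 Sp1-driven reporter mRNA, read as capillary electrophoresis fluorescence after RT-PCR, in transiently transfected HepG2 cells dosed for 24 h; signal change in either direction relative to DMSO.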

Measured: AC50

Chain of Hypoxia-inducible factor 1-alpha (Homo sapiens) (Q16665 whole entry, looked up): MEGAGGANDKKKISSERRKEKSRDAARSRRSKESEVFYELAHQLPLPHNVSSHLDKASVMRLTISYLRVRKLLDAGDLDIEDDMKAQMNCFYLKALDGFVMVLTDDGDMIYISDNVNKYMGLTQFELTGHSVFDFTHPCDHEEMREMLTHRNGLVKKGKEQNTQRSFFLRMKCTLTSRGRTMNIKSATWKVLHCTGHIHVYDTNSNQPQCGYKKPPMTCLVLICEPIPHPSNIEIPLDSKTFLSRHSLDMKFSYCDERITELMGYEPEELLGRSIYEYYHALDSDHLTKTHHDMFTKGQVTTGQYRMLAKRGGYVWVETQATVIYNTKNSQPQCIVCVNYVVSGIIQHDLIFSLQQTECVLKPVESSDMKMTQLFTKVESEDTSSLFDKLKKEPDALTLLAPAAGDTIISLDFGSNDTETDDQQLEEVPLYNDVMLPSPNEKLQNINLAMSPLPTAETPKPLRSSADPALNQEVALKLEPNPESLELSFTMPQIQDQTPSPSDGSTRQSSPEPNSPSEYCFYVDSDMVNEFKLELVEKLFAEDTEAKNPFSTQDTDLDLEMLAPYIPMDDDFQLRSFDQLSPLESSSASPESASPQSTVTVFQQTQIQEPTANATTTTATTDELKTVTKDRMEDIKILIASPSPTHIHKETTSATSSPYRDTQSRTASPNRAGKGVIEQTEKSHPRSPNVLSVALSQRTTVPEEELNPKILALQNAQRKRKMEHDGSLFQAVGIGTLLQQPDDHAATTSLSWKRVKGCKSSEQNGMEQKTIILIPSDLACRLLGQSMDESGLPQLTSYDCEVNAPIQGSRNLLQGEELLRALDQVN
Chain of Bile acid receptor (Homo sapiens) (Q96RI1 whole entry, looked up): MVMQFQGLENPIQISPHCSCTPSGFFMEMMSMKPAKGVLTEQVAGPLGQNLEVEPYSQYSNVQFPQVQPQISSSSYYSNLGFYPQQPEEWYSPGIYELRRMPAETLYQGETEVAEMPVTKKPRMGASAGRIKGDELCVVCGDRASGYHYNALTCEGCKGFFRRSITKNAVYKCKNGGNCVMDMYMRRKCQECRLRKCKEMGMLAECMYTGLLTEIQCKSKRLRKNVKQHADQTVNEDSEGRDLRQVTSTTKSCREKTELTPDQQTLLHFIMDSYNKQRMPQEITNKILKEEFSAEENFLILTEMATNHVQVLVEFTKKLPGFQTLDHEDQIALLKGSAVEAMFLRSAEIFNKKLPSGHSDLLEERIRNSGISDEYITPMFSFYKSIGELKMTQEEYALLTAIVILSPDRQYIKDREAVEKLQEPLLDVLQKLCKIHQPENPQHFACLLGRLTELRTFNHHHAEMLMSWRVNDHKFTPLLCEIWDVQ
Chain of Signal transducer and activator of transcription 3 (Homo sapiens) (P40763 whole entry, looked up): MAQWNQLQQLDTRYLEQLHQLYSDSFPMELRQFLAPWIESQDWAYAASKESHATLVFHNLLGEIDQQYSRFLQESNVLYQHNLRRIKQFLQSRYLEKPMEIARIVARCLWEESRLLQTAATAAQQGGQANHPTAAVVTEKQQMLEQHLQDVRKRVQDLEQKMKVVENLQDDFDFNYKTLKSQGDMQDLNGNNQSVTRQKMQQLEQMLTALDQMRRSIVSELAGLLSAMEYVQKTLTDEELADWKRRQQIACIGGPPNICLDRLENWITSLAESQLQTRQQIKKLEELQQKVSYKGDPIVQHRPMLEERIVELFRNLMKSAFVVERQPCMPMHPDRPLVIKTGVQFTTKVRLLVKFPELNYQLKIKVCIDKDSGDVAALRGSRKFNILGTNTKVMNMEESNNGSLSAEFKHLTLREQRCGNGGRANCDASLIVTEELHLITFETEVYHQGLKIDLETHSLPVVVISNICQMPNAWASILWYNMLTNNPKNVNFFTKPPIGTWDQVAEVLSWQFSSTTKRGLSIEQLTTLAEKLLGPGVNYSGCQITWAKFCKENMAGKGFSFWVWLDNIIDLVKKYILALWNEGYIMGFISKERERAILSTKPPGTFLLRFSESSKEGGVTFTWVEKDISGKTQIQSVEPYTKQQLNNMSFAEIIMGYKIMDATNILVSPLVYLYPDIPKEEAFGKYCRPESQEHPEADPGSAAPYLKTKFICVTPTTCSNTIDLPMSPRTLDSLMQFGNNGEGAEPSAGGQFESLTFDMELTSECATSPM
Chain of Heat shock factor protein 1 (Homo sapiens) (Q00613 whole entry, looked up): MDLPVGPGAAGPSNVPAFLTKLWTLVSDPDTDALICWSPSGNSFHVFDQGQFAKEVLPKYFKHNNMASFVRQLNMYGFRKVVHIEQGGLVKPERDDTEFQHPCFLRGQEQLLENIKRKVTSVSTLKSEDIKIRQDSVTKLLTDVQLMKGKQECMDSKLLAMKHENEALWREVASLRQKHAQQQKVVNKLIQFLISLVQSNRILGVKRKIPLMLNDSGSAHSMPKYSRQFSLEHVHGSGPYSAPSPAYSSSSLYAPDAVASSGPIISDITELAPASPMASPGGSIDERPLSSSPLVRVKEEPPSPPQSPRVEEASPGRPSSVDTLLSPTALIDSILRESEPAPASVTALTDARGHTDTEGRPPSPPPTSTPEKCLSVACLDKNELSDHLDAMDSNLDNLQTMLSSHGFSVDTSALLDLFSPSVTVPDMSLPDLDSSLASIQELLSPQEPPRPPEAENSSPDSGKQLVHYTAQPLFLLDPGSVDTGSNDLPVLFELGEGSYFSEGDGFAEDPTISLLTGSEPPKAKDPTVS
Chain of Paired box protein Pax-6 (Homo sapiens) (P26367 whole entry, looked up): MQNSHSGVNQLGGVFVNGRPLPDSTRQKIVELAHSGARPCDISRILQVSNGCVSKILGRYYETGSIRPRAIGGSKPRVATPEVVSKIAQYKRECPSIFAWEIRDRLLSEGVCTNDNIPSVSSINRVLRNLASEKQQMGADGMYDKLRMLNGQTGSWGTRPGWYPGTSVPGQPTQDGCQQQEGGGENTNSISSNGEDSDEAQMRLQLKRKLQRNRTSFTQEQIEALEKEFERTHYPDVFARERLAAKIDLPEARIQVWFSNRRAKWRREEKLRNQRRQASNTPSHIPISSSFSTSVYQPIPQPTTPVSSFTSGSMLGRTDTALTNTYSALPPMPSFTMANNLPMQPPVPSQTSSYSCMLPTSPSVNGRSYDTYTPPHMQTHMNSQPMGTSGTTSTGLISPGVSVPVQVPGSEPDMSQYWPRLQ
Chain of Hepatocyte nuclear factor 6 (Homo sapiens) (Q9UBC0 whole entry, looked up): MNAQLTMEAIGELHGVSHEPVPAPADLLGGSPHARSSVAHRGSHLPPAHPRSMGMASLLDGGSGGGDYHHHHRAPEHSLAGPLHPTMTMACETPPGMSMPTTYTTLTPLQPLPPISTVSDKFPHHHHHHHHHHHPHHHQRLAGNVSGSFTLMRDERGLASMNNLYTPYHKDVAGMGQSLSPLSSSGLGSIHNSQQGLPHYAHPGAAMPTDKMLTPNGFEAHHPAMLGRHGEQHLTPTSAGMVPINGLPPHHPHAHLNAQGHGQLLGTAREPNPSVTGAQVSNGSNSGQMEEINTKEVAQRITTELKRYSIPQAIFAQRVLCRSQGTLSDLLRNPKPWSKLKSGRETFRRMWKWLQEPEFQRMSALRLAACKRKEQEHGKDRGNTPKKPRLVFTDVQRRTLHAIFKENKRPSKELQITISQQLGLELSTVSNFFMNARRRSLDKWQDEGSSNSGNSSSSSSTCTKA
Chain of Transcription factor Sp1 (Homo sapiens) (P08047 whole entry, looked up): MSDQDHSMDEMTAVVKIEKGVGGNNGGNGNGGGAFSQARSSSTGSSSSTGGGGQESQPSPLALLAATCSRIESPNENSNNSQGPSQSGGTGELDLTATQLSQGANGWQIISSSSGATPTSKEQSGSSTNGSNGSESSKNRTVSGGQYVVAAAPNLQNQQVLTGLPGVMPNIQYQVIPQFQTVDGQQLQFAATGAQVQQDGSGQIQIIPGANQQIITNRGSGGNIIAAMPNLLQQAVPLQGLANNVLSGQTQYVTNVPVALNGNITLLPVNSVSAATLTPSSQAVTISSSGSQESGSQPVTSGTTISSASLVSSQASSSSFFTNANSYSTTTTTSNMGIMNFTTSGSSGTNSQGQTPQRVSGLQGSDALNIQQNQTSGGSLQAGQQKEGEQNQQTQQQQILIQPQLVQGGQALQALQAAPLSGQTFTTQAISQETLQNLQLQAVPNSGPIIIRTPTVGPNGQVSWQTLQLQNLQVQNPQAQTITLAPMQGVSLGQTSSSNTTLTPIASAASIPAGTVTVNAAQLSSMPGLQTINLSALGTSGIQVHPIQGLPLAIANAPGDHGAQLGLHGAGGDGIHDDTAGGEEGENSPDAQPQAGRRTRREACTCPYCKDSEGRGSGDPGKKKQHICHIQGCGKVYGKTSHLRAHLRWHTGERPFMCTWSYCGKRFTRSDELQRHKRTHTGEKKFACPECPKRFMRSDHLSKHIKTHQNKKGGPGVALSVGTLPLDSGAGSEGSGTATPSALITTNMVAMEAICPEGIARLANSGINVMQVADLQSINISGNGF

O=S(=O)(O)c1ccc(Cl)cc1
not listed: [18] | [19]
inactive: all other assays above

CCCCCCCC/C=C\CCCCCCCC(=O)OCC(O)CO (centres undefined)
not listed: [6] | [19]
inactive: all other assays above

C[C@]12CC[C@H]3C(=CCc4cc(O)ccc43)[C@@H]1CCC2=O
active: [11] 26.6 µM
not listed: [15]
inactive: all other assays above

OCCCCl
not listed: [11]
inactive: all other assays above

O=c1[nH]cccc1O
not listed: [18]
inactive: all other assays above

Brc1ccccn1
not listed: [11] | [18]
inactive: all other assays above

CC(=O)C=O
not listed: [5] | [18]
inactive: all other assays above

Nc1cc([N+](=O)[O-])cc(Cl)c1O
active: [11] 5.15 µM
not listed: [6] | [18]
inactive: all other assays above

CCOC(=O)C1CC(=O)C(=C(O)C2CC2)C(=O)C1 (centres undefined)
active: [11] 77.3 µM
not listed: [9] | [19]
inactive: all other assays above

CC(C)(C)c1cc(CCC(=O)NCCCCCCNC(=O)CCc2cc(C(C)(C)C)c(O)c(C(C)(C)C)c2)cc(C(C)(C)C)c1O
not listed: [11] | [15] | [19]
inactive: all other assays above

CC(C)=CCCC(C)O (centres undefined)
not listed: [6]
inactive: all other assays above

CN1CN(C)CN(C)C1
active: [18] 160 µM | [8] 182 µM | [11] 49.5 µM
not listed: [6] | [9]
inactive: all other assays above

Cc1ccc(O)cn1
not listed: [18]
inactive: all other assays above

O=C(c1ccccc1)c1ccc(Cl)cc1
active: [18] 153 µM | [8] 57.5 µM
not listed: [5] | [6] | [9] | [11] | [19]
inactive: all other assays above
